Source: PubChem BioAssay
The list is not random: actives were taken first. Their share in the collection is about 21%.
Shiga inhibitor – A qHTS for Small Molecule Inhibitors of Shiga Toxin. Vero cells, Shiga toxin protein synthesis inhibition reporter. inhibition, % at 38.7 µM. hit rate 9.2% among 290,000; in the data active means inhibition mostly above about 28%, no sharp cut-off; inactive means mostly below about 43%; further: 0% is about no effect
Pf growth 48h – Primary qHTS for delayed death inhibitors of the malarial parasite plastid, 48 hour incubation | P. falciparum luciferase growth in erythrocytes, 48 h | Potency, µM (top dose mostly 28.7 µM), for inactives: at the top dose activity change, negative = inhibition, hits mostly inhibitors | hit rate 5.9% among 310,000; further: potency means the concentration at half of the fitted maximal effect; on the % scale 0 is the no-effect control and ±100 the full control effect
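First compound was added to culture medium, then infected red cells at 0.1% parasitemia and 2% hematocrit (final). After incubation at 37 C under 5% CO2, luciferase detection reagent was dispensed and light output recorded.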
Cycloheximide cs – Cycloheximide Counterscreen for Small Molecule Inhibitors of Shiga Toxin; cell reporter, cycloheximide protein synthesis inhibition counterscreen; max response, %; hit rate 12% among 300,000; in the data active means max response mostly above about 13%, no sharp cut-off; inactive means mostly below about 14%; further: read at 38.3 µM for the half of the compounds with a filed dose; 0% is about no effect
Pf growth 96h – Primary qHTS for delayed death inhibitors of the malarial parasite plastid, 96 hour incubation; P. falciparum luciferase reporter growth, 96 h; Potency, µM (titrated, usually from 28.7 µM), for the others: top-dose activity change, negative = inhibition, actives largely listed as inhibitors; hit rate 6.9% among 320,000; AID 504834, 2011; further: potency means the concentration at half of the fitted maximal effect; on the % scale 0 is the no-effect control and ±100 the full control effect
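Two-generation exposure (96 h) targets delayed-death phenotype. Reporter parasites carrying integrated firefly luciferase, in red cells at 2% hematocrit and 0.05% parasitemia final, kept at 37 C, 5% CO2; luminescence loss indicates inhibition.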
The depositor's hits bear a star; i = inactive; ? = inconclusive; / = no result given; [ ] = dose if it differs, or a comment. Unless noted, the call rests on the fitted dose curve; in most records, active means well fitted inhibition curve with a large enough effect; inconclusive means small, poorly fitted or top-dose-only effect, or another doubt; inactive means no such curve, though single readings can be large or run the other way.

SMILES	Shiga inhibitor	Pf growth 48h	Cycloheximide cs	Pf growth 96h
COCCNC(=O)CCn1c(=O)oc2ccccc21	-3.2	12.6%	12.9	10.5%
CCc1nc2ccccc2n1CC(O)COCC1CC=CCC1 (configuration not stated)	9.9	-19.5%	-1.9	-12.0%
Cc1cccn2c(=O)c3cc(C(=O)NCc4ccco4)c(=N)n(C4CCCC4)c3nc12	-4.6	-3.7%	-3.2	2.3%
CC1CCN(C(=O)CCc2nnc3ccc(N4CCC5(CC4)OCCO5)nn23)CC1	-3.9	-3.4%	-2.7	10.3%
COc1cccc(-c2nn(-c3ccc(C)cc3)cc2C(=O)N(C)CC(=O)Nc2cccc(F)c2)c1	/	5.22µM*	/	14.7µM*
CCN(CC(=O)NCc1ccc(Cl)cc1)C(=O)CN1C(=O)NC(C)(c2ccccc2)C1=O (configuration not stated)	-9.4	49.2%	-6.0	?
Cc1ccc(-c2[nH]ncc2C(=O)c2ccc(Br)cc2)c(O)c1	18.9	?	11.0*	?
Oc1ccc(-c2nc3ccccn3c2NCc2ccco2)cc1	36.9*	30.2%	35.2*	61.1%
Cn1c2ccccc2c(=O)c2c(=O)n(-c3ccccc3)c(-c3ccc(C(C)(C)C)cc3)nc21	29.8	1.85µM*	13.7	2.62µM*
Cc1ccc(NCc2ccncc2)c(Br)c1	32.7*	-17.8%	11.6	-1.2%
CCOC(=O)c1cc(C#N)c(SCc2cccc3ccccc23)nc1C	-8.4	/	-4.3	9.28µM*
CC1(CN2CCC(n3c(=O)[nH]c4ccccc43)CC2)OCc2ccccc2-n2cccc21 (configuration not stated)	-12.1	15.1µM*	4.0	13.5µM*
CCCCOc1ccc(CN(CCO)CCO)cc1[N+](=O)[O-]	124.6*	119.8%	49.9*	70.5%
NC(=O)COn1c(SCC(N)=O)nc2ccccc2c1=O	-6.5	16.3%	10.7	0.2%
COc1ccc(OCC(=O)Nc2ccncc2)cc1	-10.5	-3.8%	-1.7	-15.1%
CCOc1ccccc1CNC(=O)Cn1c(=O)oc2ccccc21	22.2	/	-1.9	-30.8%
Cc1ccc(C(=O)NC(=S)N2CCN(c3ccccc3F)CC2)cc1	34.7*	16.3%	20.4	35.6%
COc1ccc(NC(=O)CC(Cc2ccccc2)C(=O)O)cc1 (configuration not stated)	-19.9	-3.8%	7.0	4.2%
C/C(=N\NC(=O)c1ccc(O)cc1)c1ccc(NC(=O)Cc2ccccc2)cc1	170.2*	20.6%	36.3*	?
COCCn1c(-c2cccs2)nc2c(c(=O)c3ccccc3n2C)c1=O	6.3	?	0.6	?
Cc1ccc(-c2cnc(N)n2C)cc1C	32.0	?	30.3*	4.65µM*
CCOC(=O)c1ccc(N=Nc2c(C)c(C#N)c(O)[nH]c2=O)cc1	83.3*	?	45.6*	17.8%
CC1CCCN(C(=O)c2ccc3c(=O)n(Cc4ccc5c(c4)OCO5)c(=S)[nH]c3c2)C1 (configuration not stated)	-14.5	-28.5%	-2.4	7.38µM*
Cc1cc(NC(=O)c2ccco2)ccc1NC(=O)c1ccco1	70.7*	45.3%	22.2	88.2%
Cc1c(C)c2ccc(OCC(=O)N3CCC(C(=O)O)(c4ccccc4)CC3)c(C)c2oc1=O	-4.7	-1.1%	-1.8	-1.1%
SMILES	Shiga inhibitor	Pf growth 48h	Cycloheximide cs	Pf growth 96h
CCOP(=O)(OCC)c1nc(/C=C/c2ccccc2)oc1NCc1ccc(OC)cc1	16.2	/	3.1	?
CCc1ccc(OCC(=O)O/N=C(\N)c2ccncc2)c(Br)c1	84.5*	178.8%	45.9*	7.38µM*
CNc1c([N+](=O)[O-])cnn1-c1ccc(C)cc1	17.0	3.29µM*	0.2	?
NNC(=O)c1ccc(O)cc1	/	72.0%	/	-10.5%
COc1cc(C(=O)Nc2cccc(NC(=O)c3cccs3)c2)cc(OC)c1OC	9.4	?	-1.6	39.6%
O=c1[nH]c2ccccc2nc1Cc1ccc(Cl)cc1	-4.2	5.0%	24.3	4.5%
O=C(O)CCCC(=O)Nc1ccc(-n2ccc(C(F)(F)F)n2)cc1	-10.3	3.8%	-2.0	15.6%
CC1OC(OCC2OC(Oc3cc(O)c4c(c3)OC(c3ccc(O)cc3)CC4=O)C(O)C(O)C2O)C(O)C(O)C1O (configuration not stated)	14.2	/	-7.0	/
COc1ccccc1C(=O)NCCN1CCN(c2ccccc2)CC1	-9.3	47.0%	-2.9	?
CC(=O)Nc1ccc(NC(=O)c2cc(-c3ccc(C)cc3O)n[nH]2)cc1	26.9	?	2.5	?
CCC(CO)[n+]1c(C)cc(/C=C2\Sc3ccccc3N2Cc2ccccc2)cc1C (configuration not stated)	12.0	0.37µM*	-1.0	?
COc1ccc2[nH]c(=O)c(COC(=O)c3cccs3)cc2c1	-2.8	21.8%	-5.5	0.4%
O=C(Nc1ccccc1)c1cccc(N2C(=O)CCC2=O)c1	-13.3	-0.3%	-2.9	/
Cc1ccc(C)c(NC(=O)CCN2CCN(CCO)CC2)c1	/	6.7%	-1.0	0.0%
COc1ccc(NC(=O)Nc2ccc(F)c(Cl)c2)cc1	90.5*	63.7%	64.9*	-29.1%
Cc1ccc(NC(=O)C(=O)Nc2ccccn2)cc1	69.4*	64.3%	38.0*	-11.2%
CCc1ccc(N(CC(=O)NC2CCCC2)C(=O)CCC(=O)Nc2ccccn2)cc1	-15.2	?	2.9	0.0%
CC(CN1CCOCC1)OC(=O)/C=C/c1ccccc1 (configuration not stated)	83.6*	84.6%	44.0*	3.9%
O=S(=O)(c1ccc2oc(=S)[nH]c2c1)N1CCOCC1	/	?	/	8.28µM*
COCCN(Cc1cccs1)S(=O)(=O)c1ccc(-c2ccc(=O)[nH]n2)s1	-1.1	?	-7.5	0.0%
C/C=C/c1ccc(OCC(=O)Nc2cc(Cl)ccc2-n2cncn2)c(OC)c1	/	?	/	11.7µM*
CCOC(=O)N1CCC(Nc2c(NCCN3CCN(Cc4ccccc4)CC3)c(=O)c2=O)CC1	-1.3	-0.9%	-2.9	0.0%
c1ccc(SCc2nc(-c3ccccn3)no2)cc1	39.5*	130.8%	58.4*	0.7%[5.75 µM]
CC(=O)c1sc(NC(=O)c2ccco2)nc1-c1ccccc1	64.6*	/	21.4*	108.4%
Cn1ccc(C(=O)Nc2sc3c(c2C#N)CCC3)n1	12.1	0.8%	15.9*	76.7%
SMILES	Shiga inhibitor	Pf growth 48h	Cycloheximide cs	Pf growth 96h
Cc1ccc(N(C)S(=O)(=O)c2cccc(C(=O)Nc3ccc(N4CCOCC4)cc3)c2)cc1	/	?	/	10.4µM*
CC(C)n1nnnc1SCC(=O)Nc1ccc2c(c1)OCCO2	117.4*	111.3%	56.9*	155.7%
CCC(C(=O)OCC(=O)N(CCOC)c1c(N)n(Cc2ccccc2)c(=O)[nH]c1=O)c1ccccc1 (configuration not stated)	-10.5	-5.9%	-1.8	?
FC(F)(F)c1nc2ccccc2nc1N/N=C/c1c(Cl)cccc1Cl	-6.8	9.28µM*	-2.3	-8.5%
N#Cc1c(NC(=O)c2cc(C3CC3)on2)sc2c1CCC2	-3.4	/	0.7	-19.2%
C/C(=N\NC(=O)c1ccc(F)cc1)c1ccc(NC(=O)Cc2ccccc2)cc1	90.4*	11.8%	41.3*	?
